CYP2C19 inh: inhibitors of human CYP2C19 | P33261 | CYP2C19 Supersomes, luciferin-H EGE luminescence, 30 min | inhibition, % at 5 µM | actives 21% (n = 96,000) | AID 778;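 active = CYP2C19 inhibition above a set limit at 5 µM in the primary screen, cut at about 50% in these data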;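 note: plate controls were negative control wells for no effect and 2.5 mM tranylcypromine positive control for full effect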
CYP2C9 act: increases human cytochrome P450 2C9 activity; AID 1024; recombinant CYP2C9, luciferin-H conversion, luminescence; hits give high values; factor 1 = untreated enzyme, 0 = blocked; actives 1.4% (n = 96,000); P11712; activation factor at 5 µM;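 active = activation factor of 2 or more for CYP2C9 at a 5 µM dose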;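 note: 0 = sulfaphenazole-blocked wells and 1 = vehicle-only wells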
Target sequence (P11712 whole entry, looked up): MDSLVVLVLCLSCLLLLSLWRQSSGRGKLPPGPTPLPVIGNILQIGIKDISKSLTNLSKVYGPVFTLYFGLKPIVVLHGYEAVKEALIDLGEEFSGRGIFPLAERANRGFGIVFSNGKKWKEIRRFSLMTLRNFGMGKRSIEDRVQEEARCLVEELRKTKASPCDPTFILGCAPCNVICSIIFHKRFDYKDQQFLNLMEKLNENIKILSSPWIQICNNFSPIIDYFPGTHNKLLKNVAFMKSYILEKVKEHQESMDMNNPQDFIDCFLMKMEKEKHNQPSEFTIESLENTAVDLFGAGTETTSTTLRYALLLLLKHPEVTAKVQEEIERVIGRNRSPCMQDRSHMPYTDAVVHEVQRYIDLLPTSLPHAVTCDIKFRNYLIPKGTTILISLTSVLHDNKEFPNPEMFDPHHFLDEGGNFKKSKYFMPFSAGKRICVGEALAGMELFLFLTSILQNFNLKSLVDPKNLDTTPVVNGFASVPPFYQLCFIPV
MRP1 act: activators of MRP-1; H69AR cells + doxorubicin, viability rescue, CellTiter-Glo; viability increase, % at 10 µM; actives 0.61% (n = 140,000); AID 799;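 active = viability gain under doxorubicin at or above a set limit, the compound median plus 3 SD, cut at about 4.7% in these data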;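 note: MRP-1 overexpressing cells given doxorubicin 25 µM after compound pretreatment; 18-22 h compound pretreatment then 72 h with doxorubicin before readout; 0% = doxorubicin-only wells and 100% = vehicle-treated cells without doxorubicin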
CYP2C9 inhib: human CYP2C9 inhibition | CYP2C9 Supersomes, luciferin-H conversion, luminescence | inhibition, % at 5 µM | actives 20% (n = 96,000) | AID 777;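 active = blocking of liver enzyme CYP2C9 beyond about 50% at 5 µM, limit read from the data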
CYP2C19 activ: activators of human cytochrome P450 2C19; P33261; recombinant CYP2C19, luciferin-H EGE luminescence; hits give high values; 0 = fully inhibited enzyme, 1 = untreated enzyme; activation factor at 5 µM; 96,000 tested, under 10 active;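 active = activation factor of at least 2 at 5 µM in the primary screen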;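 note: 0 = wells with 2.5 mM tranylcypromine and 1 = vehicle-only wells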
MRP reversal: compounds reversing MRP-mediated drug resistance. H69AR cells + 2 uM doxorubicin, CellTiter-Glo, 72 h. differential viability (reversal), % at 10 µM. actives 0.04% (n = 85,000);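 active = viability drop by adding the cancer drug above about 55%, with treated viability meeting a 40% cutoff, limit read from the data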;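 note: viability without doxorubicin minus viability with 2 µM doxorubicin for each compound; larger differential means the compound sensitizes cells more to doxorubicin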
Active calls of the source: *; / = no result given. Shown are actives, neighbours in structure and some others; about 21% of the full set was active somewhere.

SMILES	CYP2C19 inh	CYP2C9 act	MRP1 act	CYP2C9 inhib	CYP2C19 activ	MRP reversal
Cc1noc(C)c1S(=O)(=O)N1CCCC(C(=O)N2CCN(C3CCCCC3)CC2)C1 (stereo not given)	-21	0.8	-1	19	1.2	2
COC(=O)c1ccc(-c2ccc(Cl)cc2)nc1C	/	/	1	/	/	/
CC(C)CCNC(=O)NC(=O)COC(=O)C1CCN(S(=O)(=O)c2ccccc2F)CC1	/	/	-1	/	/	/
CCOC(=O)CSc1nnc(CSc2nc3ccccc3s2)n1C	44	1	-2	2	0.6	-10
CCCNC(=O)NC(C(=O)OC)C12CC3CC(CC(C3)C1)C2 (stereo not given)	69*	0.6	0	40	0.3	17
O=C(Nc1ncc(Br)s1)C(Cc1ccccc1)n1cccc1 (stereo not given)	88*	0	-5	97*	0.1	1
COc1ccc(OC)c(NS(=O)(=O)c2cccs2)c1	/	/	-1	/	/	2
OCc1nc2ccccc2n1CC(O)Cn1ccc2ccccc21 (stereo not given)	90*	0.2	-1	84*	0.1	-15
CCCCn1c(N)c(Sc2ccc(C)cc2)c(=O)[nH]c1=O	53*	0.6	0	41	0.5	5
Cc1nc2cccc(C)n2c(=O)c1Cl	1	1.1	-2	-14	1	1
CCN(CC)S(=O)(=O)c1ccc2c(c1)nc(SCC(=O)NC1CC1)n2-c1ccccc1OC	21	0.2	-2	75*	0.8	19
CCN(CC)S(=O)(=O)c1ccc(-c2nnc(SCc3nnc(-c4ccc(C)cc4)o3)n2CC)cc1	33	0.7	-3	31	0.7	-11
CCOC(=O)C(CO)(NC(C)=O)C(=O)OCC	-16	1.1	-1	-11	1.2	3
CCCCOc1ccc(C(=O)C(CN2CCOCC2)c2ccccc2)cc1 (stereo not given)	/	/	-7	/	/	-1
CN(C)S(=O)(=O)NCc1ccc2c(c1)OCO2	69*	0.7	0	30	0.3	4
CCOc1ccc(NC(=O)CC2C(=O)N(C)C(=S)N2Cc2ccc3c(c2)OCO3)cc1 (stereo not given)	/	/	-6	/	/	/
CC1CCCCN1C(=O)Cc1ccc(F)cc1 (stereo not given)	75*	0.8	-2	22	0.3	-15
C/C(=N\Nc1nc2c(s1)CCCC2)c1ccccc1	72*	0.2	-3	82*	0.3	/
O=C(Nc1ccc(N2CCN(C(=O)c3ccco3)CC2)c(Cl)c1)c1cc2ccccc2o1	71*	0.1	-2	92*	0.3	-1
COc1ccc(CCNS(=O)(=O)c2cccc3nsnc23)cc1OC	/	/	-2	/	/	-2
Cc1cccc(NC(=O)COc2ccccc2)c1	83*	0.8	-2	21	0.2	18
Cc1[nH]c2ccccc2c1C(=O)CN1C(=O)NC2(CC(C)CC(C)(C)C2)C1=O (stereo not given)	/	/	-4	/	/	/
Cn1c(-c2cccc(OCc3ccccc3)c2)nc2c1c(=O)[nH]c(=O)n2Cc1ccccc1	5	0.5	-5	54*	1	/
Cc1cc(C)c(NS(=O)(=O)c2ccc3c(c2)NC(=O)CC(=O)N3)c(C)c1	/	/	0	/	/	/
O=C(CCS(=O)(=O)c1ccc(Br)cc1)N1CCN(c2ccccc2)CC1	16	0.6	-2	39	0.8	-1
SMILES	CYP2C19 inh	CYP2C9 act	MRP1 act	CYP2C9 inhib	CYP2C19 activ	MRP reversal
CCN(CC)S(=O)(=O)c1ccc(NC(=O)c2c(-c3ccccc3)noc2C)cc1	65*	0.5	-3	46	0.4	21
Cc1ccc(/C=N/NC(=S)N2CCOCC2)cc1	/	/	4	/	/	/
COC(=O)c1c[nH]n2c(=O)c(Cl)c(C)nc12	/	/	-2	/	/	/
COc1ccc(C)cc1S(=O)(=O)N(CC(=O)Nc1ccc2c(c1)OCCO2)Cc1ccccc1	100*	0	-1	98*	0	/
COc1ccc2nc(SCC(=O)c3ccco3)[nH]c2c1	15	0.9	-2	12	0.8	0
O=C(Nc1ccccc1F)C1CCCN(S(=O)(=O)c2cccc3cccnc23)C1 (stereo not given)	76*	1.7	-2	-73	0.2	8
CCCC1COC(Cn2cncn2)(c2ccc(C)cc2)O1 (stereo not given)	58*	0.5	1	49	0.4	14
CC(C)OC(=O)CSc1nnc(-c2ccccc2)n1N	60*	0.9	0	14	0.4	9
OC1(c2ccccc2)C/C(=N\n2cnnc2)C=C1c1ccccc1 (stereo not given)	99*	0	-1	95*	0	9
Cc1cc(=O)oc2cc(OCC(=O)NCc3cccnc3)ccc12	6	1	-4	2	0.9	-1
O=C(NCc1ccc(Cl)cc1Cl)c1ccccn1	99*	1.2	0	-23	0	/
COc1ccc(CNC(=O)CCc2c(C)nc3ncnn3c2C)cc1	-11	1.1	-2	-5	1.1	14
COc1ccc(OC)c(-c2cc(C(=O)Nc3sc4c(c3C#N)CCC(C)C4)c3ccccc3n2)c1 (stereo not given)	0	0.6	-2	35	1	/
O=C(Nc1cccc(C(F)(F)F)c1)c1ccccc1NC(=O)C1CCCCC1	/	/	0	/	/	/
C#CCOc1ccc(Cl)cc1/C=N/O	51*	0.6	-3	45	0.5	7
COc1ccc(C2(C(F)(F)F)NC(=O)N(C)C(=O)N2C)cc1 (stereo not given)	12	1	-1	-4	0.9	33
O=C(NNS(=O)(=O)c1ccc(Br)cc1)NC1CCCCC1	/	/	-3	/	/	/
CN1CCN(C(=S)NCCc2ccccc2)CC1	64*	1	0	-4	0.4	/
Clc1ccc(-c2noc(CN3CCCC3)n2)cc1	55*	1	0	4	0.4	10
CN(C(=O)CCc1nc2ccccc2s1)c1ccccc1	70*	1	1	1	0.3	/
CCOc1cc(NS(=O)(=O)c2ccc(OC)cc2)c(OCC)cc1NC(=O)c1ccco1	/	/	1	/	/	0
O=S1(=O)CCN(Cc2ccc(Cl)c(Cl)c2)CC1	54*	1	-1	2	0.5	/
CNC(=S)NCc1ccc(OC)cc1	/	/	-1	/	/	/
CC1(C)CC(=O)C(CC2=C(O)CC(C)(C)CC2=O)C(=O)C1	51*	1	-1	3	0.5	-13
Cc1ccc(NC(=O)CN2CCCN(S(=O)(=O)c3ccc(Br)s3)CC2)cc1	91*	0.7	-2	31	0.1	-26

Assay outcomes deposited in PubChem BioAssay by several laboratories.
